Values joined by “and” are separate entries in the source; they are usually repeats but may differ in a detail not shown here. Identical values can stand only once. Screen size: about 5,500 compounds; about 2,000 (36%) were called active. Inconclusive results (about 18%) are left out. Cut-off read from the data, not from the text of the source: active = normalized growth mostly below about 0.91 (no sharp cut-off); inconclusive = no clear call, values can overlap the other calls; inactive = mostly above about 0.92. The list shows a part of the results.
Assay: chemical genetic growth profiling, strain panel (AID 1159580);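 note: tested at 20 µM; growth read once vehicle control cultures reached saturation at 30 °C; 1 = growth at the plate median or of vehicle wells; lower values mean less growth of the strain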
Conditions: growth OD

Measured: normalized growth

CC1=C(/C=C/C(C)=C/C=C/C(C)=C/C(=O)O)C(C)(C)CCC1
active: S. cerevisiae deletion strains, locus YLR262C, strain YPT6 (second series), hits give low values 0.827 | S. cerevisiae deletion strains, locus YOR083W, strain WHI5, hits give low values 0.883
inactive: S. cerevisiae deletion strains, locus YJR075W, strain HOC1, hits give low values 1.01 | S. cerevisiae deletion strains, locus YKL009W, strain mrt4, hits give low values 0.992 | S. cerevisiae deletion strains, locus YKL068W, hits give low values 1.02 | S. cerevisiae deletion strains, locus YKL085W, strain MDH1 (second series), hits give low values 1.02 | S. cerevisiae deletion strains, locus YKL085W, strain MDH1, hits give low values 1.02 | S. cerevisiae deletion strains, locus YKL160W, strain elf1, hits give low values 0.93 | S. cerevisiae deletion strains, locus YKL190W, strain CNB1, hits give low values 1.01 | S. cerevisiae deletion strains, locus YKR001C, strain vps1, hits give low values 1.02 | S. cerevisiae deletion strains, locus YKR026C, strain gcn3, hits give low values 1.01 | S. cerevisiae deletion strains, locus YKR091W, strain srl3, hits give low values 1.01 | S. cerevisiae deletion strains, locus YLL001W, strain dnm1, hits give low values 0.963 | S. cerevisiae deletion strains, locus YLL026W, hits give low values 0.996 | S. cerevisiae deletion strains, locus YLL041C, strain sdh2, hits give low values 1.02 | S. cerevisiae deletion strains, locus YLR027C, strain aat2, hits give low values 0.966 | S. cerevisiae deletion strains, locus YLR039C, strain RIC1, hits give low values 0.945 | S. cerevisiae deletion strains, locus YLR058C, strain SHM2, hits give low values 1.01 | S. cerevisiae deletion strains, locus YLR102C, strain apc9, hits give low values 1.04 | S. cerevisiae deletion strains, locus YLR113W, strain HOG1, hits give low values 0.978 | S. cerevisiae deletion strains, locus YLR221C, strain rsa3, hits give low values 0.982 | S. cerevisiae deletion strains, locus YLR258W, strain gsy2, hits give low values 0.972 | S. cerevisiae deletion strains, locus YLR262C, strain YPT6, hits give low values 0.93 | S. cerevisiae deletion strains, locus YLR268W, strain sec22, hits give low values 1 | S. cerevisiae deletion strains, locus YLR320W, strain mms22, hits give low values 0.935 | S. cerevisiae deletion strains, locus YLR330W, strain CHS5, hits give low values 1.01 | S. cerevisiae deletion strains, locus YLR342W, strain FKS1 (second series), hits give low values 1.02 | S. cerevisiae deletion strains, locus YLR342W, strain FKS1, hits give low values 0.922 | S. cerevisiae deletion strains, locus YLR357W, strain rsc2, hits give low values 0.94 | S. cerevisiae deletion strains, locus YLR370C, strain arc18, hits give low values 0.989 | S. cerevisiae deletion strains, locus YLR371W, strain rom2, hits give low values 1.03 | S. cerevisiae deletion strains, locus YLR384C, strain iki3, hits give low values 0.995 | S. cerevisiae deletion strains, locus YLR418C, strain cdc73, hits give low values 1.05 | S. cerevisiae deletion strains, locus YML016C, strain PPZ1, hits give low values 1.01 | S. cerevisiae deletion strains, locus YML032C, strain rad52, hits give low values 1.03 | S. cerevisiae deletion strains, locus YML120C, strain ndi1, hits give low values 1.01 | S. cerevisiae deletion strains, locus YML124C, strain tub3, hits give low values 1.03 | S. cerevisiae deletion strains, locus YMR058W, strain fet3, hits give low values 0.948 | S. cerevisiae deletion strains, locus YMR078C, strain ctf18, hits give low values 1.04 | S. cerevisiae deletion strains, locus YMR125W, strain sto1, hits give low values 1 | S. cerevisiae deletion strains, locus YMR129W, hits give low values 1 | S. cerevisiae deletion strains, locus YMR205C, strain PFK2, hits give low values 0.965 | S. cerevisiae deletion strains, locus YMR223W, strain ubp8, hits give low values 1.02 | S. cerevisiae deletion strains, locus YMR231W, strain pep5, hits give low values 1.01 | S. cerevisiae deletion strains, locus YMR263W, strain SAP30, hits give low values 1 and 0.999 | S. cerevisiae deletion strains, locus YMR307W, strain GAS1, hits give low values 1.02 | S. cerevisiae deletion strains, locus YNL067W, strain RPL9B, hits give low values 1 | S. cerevisiae deletion strains, locus YNL071W, strain lat1, hits give low values 0.957 | S. cerevisiae deletion strains, locus YNL128W, strain TEP1, hits give low values 1.02 | S. cerevisiae deletion strains, locus YNL153C, strain GIM3, hits give low values 1.01 | S. cerevisiae deletion strains, locus YNL175C, strain NOP13, hits give low values 1.05 | S. cerevisiae deletion strains, locus YNL183C, strain NPR1, hits give low values 0.905 | S. cerevisiae deletion strains, locus YNL197C, strain WHI3, hits give low values 1.04 | S. cerevisiae deletion strains, locus YNL209W, strain ssb2, hits give low values 0.973 | S. cerevisiae deletion strains, locus YNL224C, strain SQS1, hits give low values 1.03 | S. cerevisiae deletion strains, locus YNL233W, strain BNI4, hits give low values 1.01 | S. cerevisiae deletion strains, locus YNL248C, strain rpa49, hits give low values 0.955 | S. cerevisiae deletion strains, locus YNL250W, strain rad50, hits give low values 1.03 | S. cerevisiae deletion strains, locus YNL271C, strain bni1, hits give low values 1.03 | S. cerevisiae deletion strains, locus YNL298W, strain CLA4, hits give low values 1.03 | S. cerevisiae deletion strains, locus YNL307C, strain MCK1, hits give low values 1.01 | S. cerevisiae deletion strains, locus YNL322C, strain KRE1 (second series), hits give low values 0.989 | S. cerevisiae deletion strains, locus YNL322C, strain KRE1, hits give low values 1.01 and 1 | S. cerevisiae deletion strains, locus YNR049C, strain mso1, hits give low values 1.01 | S. cerevisiae deletion strains, locus YNR052C, strain pop2, hits give low values 1.04 | S. cerevisiae deletion strains, locus YOL006C, strain TOP1, hits give low values 1.04 | S. cerevisiae deletion strains, locus YOL012C, strain htz1 1.82 | S. cerevisiae deletion strains, locus YOL147C, strain pex11, hits give low values 1.03 | S. cerevisiae deletion strains, locus YOR001W, strain rrp6, hits give low values 0.978 | S. cerevisiae deletion strains, locus YOR061W, strain CKA2, hits give low values 1.01 | S. cerevisiae deletion strains, locus YOR069W, strain VPS5, hits give low values 1.01 | S. cerevisiae deletion strains, locus YOR070C, strain gyp1, hits give low values 0.975 | S. cerevisiae deletion strains, locus YOR080W, strain dia2, hits give low values 0.999 | S. cerevisiae deletion strains, locus YOR083W, strain WHI5 (second series), hits give low values 1.02 | S. cerevisiae deletion strains, locus YOR106W, strain vam3, hits give low values 0.935 | S. cerevisiae deletion strains, locus YOR136W, strain idh2, hits give low values 1.04 | S. cerevisiae deletion strains, locus YOR144C, strain elg1, hits give low values 1.04 | S. cerevisiae deletion strains, locus YOR184W, strain ser1, hits give low values 1.03 | S. cerevisiae deletion strains, locus YOR231W, strain MKK1, hits give low values 0.992 | S. cerevisiae deletion strains, locus YOR265W, strain rbl2, hits give low values 1.01 | S. cerevisiae deletion strains, locus YOR270C, strain vph1, hits give low values 0.926 | S. cerevisiae deletion strains, locus YOR290C, strain snf2, hits give low values 0.952 | S. cerevisiae deletion strains, locus YOR316C, strain cot1, hits give low values 1.02 | S. cerevisiae deletion strains, locus YPL051W, strain arl3, hits give low values 0.932 | S. cerevisiae deletion strains, locus YPL055C, strain LGE1, hits give low values 1.01 and 0.999 | S. cerevisiae deletion strains, locus YPL078C, strain atp4, hits give low values 0.943 | S. cerevisiae deletion strains, locus YPL106C, strain sse1, hits give low values 0.987 | S. cerevisiae deletion strains, locus YPL240C, strain hsp82, hits give low values 0.992 | S. cerevisiae deletion strains, locus YPL241C, strain CIN2, hits give low values 1.01 | S. cerevisiae deletion strains, locus YPL256C, strain CLN2, hits give low values 1.04 | S. cerevisiae deletion strains, locus YPR119W, strain clb2, hits give low values 1.03 | S. cerevisiae deletion strains, locus YPR141C, strain kar3, hits give low values 1.05 | S. cerevisiae deletion strains, locus YPR163C, strain tif3, hits give low values 1.04 | S. cerevisiae deletion strains, locus YPR167C, strain met16, hits give low values 1.03 | S. cerevisiae deletion strains, strain wtn01, hits give low values 1.04 | S. cerevisiae strains, strain wild type, hits give low values 1

— PubChem BioAssay AID1159580 (chemical genetic matrix, 2015)
